We go through 26 compounds from PubChem BioAssay (NCATS).

Inconclusive results are not listed. Entries that show only a call come without a potency. Calls of active or inactive are those of the source. Calls come from the whole dose curve; as a rule, active = well fitted inhibition curve with a large enough effect; inconclusive = small, poorly fitted or top-dose-only effect; inactive = flat fitted curve, though single readings scatter. Where a SMILES comes first, the peptide text is derived from it. [ ]: non-standard residue; d: D form. pGlu = O=C1CC[C@@H](C(=O)O)N1
Potency is the fitted concentration of half-maximal effect.

Sequence of Voltage-gated inwardly rectifying potassium channel KCNH2 (Homo sapiens) (Q12809 whole entry, looked up): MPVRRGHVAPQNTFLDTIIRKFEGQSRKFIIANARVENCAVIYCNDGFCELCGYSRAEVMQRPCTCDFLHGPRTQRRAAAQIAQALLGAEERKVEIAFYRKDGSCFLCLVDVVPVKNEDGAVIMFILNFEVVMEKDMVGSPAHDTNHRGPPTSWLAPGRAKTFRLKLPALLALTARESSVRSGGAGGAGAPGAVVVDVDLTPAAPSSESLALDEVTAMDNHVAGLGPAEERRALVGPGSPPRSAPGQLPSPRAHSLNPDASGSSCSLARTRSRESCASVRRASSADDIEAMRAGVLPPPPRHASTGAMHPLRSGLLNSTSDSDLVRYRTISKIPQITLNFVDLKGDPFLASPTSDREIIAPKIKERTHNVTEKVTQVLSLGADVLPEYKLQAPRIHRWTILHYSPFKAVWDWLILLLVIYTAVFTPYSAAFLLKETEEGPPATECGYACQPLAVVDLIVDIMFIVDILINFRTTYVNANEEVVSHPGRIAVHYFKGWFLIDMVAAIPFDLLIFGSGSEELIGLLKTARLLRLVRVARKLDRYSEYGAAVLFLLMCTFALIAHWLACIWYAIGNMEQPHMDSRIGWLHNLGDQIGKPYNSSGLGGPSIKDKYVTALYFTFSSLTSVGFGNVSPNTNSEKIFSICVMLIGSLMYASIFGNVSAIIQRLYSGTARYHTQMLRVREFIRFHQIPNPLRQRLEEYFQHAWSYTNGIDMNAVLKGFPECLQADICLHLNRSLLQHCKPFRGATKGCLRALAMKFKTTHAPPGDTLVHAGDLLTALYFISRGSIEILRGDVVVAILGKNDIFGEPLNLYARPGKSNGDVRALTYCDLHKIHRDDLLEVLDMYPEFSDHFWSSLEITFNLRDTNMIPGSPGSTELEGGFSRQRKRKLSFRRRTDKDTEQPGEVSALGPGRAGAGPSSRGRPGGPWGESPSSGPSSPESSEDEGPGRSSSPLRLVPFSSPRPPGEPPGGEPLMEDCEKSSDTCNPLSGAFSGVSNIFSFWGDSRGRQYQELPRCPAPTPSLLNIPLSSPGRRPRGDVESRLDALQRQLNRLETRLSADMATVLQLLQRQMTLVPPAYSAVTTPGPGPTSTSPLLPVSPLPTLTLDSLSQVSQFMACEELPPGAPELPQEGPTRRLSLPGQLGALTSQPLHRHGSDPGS

This assay has as its target Voltage-gated inwardly rectifying potassium channel KCNH2 (Homo sapiens) (UniProt Q12809). Put plainly: qHTS Assay for Small Molecule Inhibitors of the Human hERG Channel Activity (AID 588834).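 Note: lower thallium flux fluorescence means stronger hERG block; nearly all actives have a fitted effect of over 50% in size.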 The conditions noted are these: U2OS BacMam hERG, FluxOR thallium flux fluorescence; series mostly up to 46.1 µM. The method, boiled down:
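Concentration-response qHTS measuring drop in thallium-sensitive dye signal. U2OS cells carrying BacMam hERG; compound exposure ~10 min, then stimulation buffer and 2 min read at 1 sec intervals.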
For orientation: Quantitative high-throughput screening tests each substance at several concentrations.
For `CO/N=C(\C(=O)N[C@@H]1C(=O)N2C(C(=O)O)=C(C[N+]3(C)CCCC3)CS[C@H]12)c1csc(N)n1`, the Potency result was “inactive”.
With `C=O` the entry was “inactive”; with `CCN(CC)C(=O)[C@]1(c2ccccc2)C[C@@H]1CN`, “inactive”.
For `CCOC(=O)Oc1c(OC)cc(C(=O)O[C@@H]2C[C@@H]3CN4CCc5c([nH]c6cc(OC)ccc56)[C@H]4C[C@@H]3[C@H](C(=O)OC)[C@H]2OC)cc1OC` the value was 2.24 µM (active).
With `CC(C)CN(C[C@@H](O)[C@H](Cc1ccccc1)NC(=O)O[C@@H]1CCOC1)S(=O)(=O)c1ccc(N)cc1` the entry was “inactive”.
For `O=C(OC[C@H]1O[C@](O)(COC(=O)c2cccnc2)[C@@H](OC(=O)c2cccnc2)[C@@H]1OC(=O)c1cccnc1)c1cccnc1`, the Potency entry is “inactive”.
Regarding `C=C1c2c(Cl)ccc(O)c2C(O)=C2C(=O)[C@]3(O)C(O)=C(C(N)=O)C(=O)[C@@H](N(C)C)[C@@H]3[C@@H](O)[C@H]12`, the Potency entry is “inactive”.
With `O=C(O)c1cc(O)c2c(c1)[C@H]([C@H]1c3cc(C(=O)O)cc(O)c3C(=O)c3c(O[C@@H]4O[C@H](CO)[C@@H](O)[C@H](O)[C@H]4O)cccc31)c1cccc(O[C@@H]3O[C@H](CO)[C@@H](O)[C@H](O)[C@H]3O)c1C2=O` the entry was “inactive”; with `CC[C@H](C)[C@H](NC(=O)[C@H](Cc1ccccc1)NC(=O)[C@H](C)NC(=O)[C@H](CC(=O)O)NC(=O)[C@H](CCCCN)NC(=O)[C@H](CO)NC(=O)[C@@H]1CCCN1C(=O)[C@@H]1CCC(=O)N1)C(=O)NCC(=O)N[C@@H](CC(C)C)C(=O)N[C@@H](CCSC)C(N)=O` ([pGlu]PSKDAFIGLM-NH2), “inactive”; with `CC(=O)OCC(=O)[C@@]1(O)CC[C@H]2[C@@H]3CCC4=CC(=O)CC[C@]4(C)C3=CC[C@@]21C`, “inactive”.
Turning to `Cc1ccc(S(=O)(=O)NC(=O)N[C@@H](C)Cc2ccccc2)cc1`, the Potency result is “inactive”.
For `O=C(OC[C@H]1O[C@@H](OC(=O)c2cc(O)c(O)c(OC(=O)c3cc(O)c(O)c(O)c3)c2)[C@H](OC(=O)c2cc(O)c(O)c(OC(=O)c3cc(O)c(O)c(O)c3)c2)[C@@H](OC(=O)c2cc(O)c(O)c(OC(=O)c3cc(O)c(O)c(O)c3)c2)[C@@H]1OC(=O)c1cc(O)c(O)c(OC(=O)c2cc(O)c(O)c(O)c2)c1)c1cc(O)c(O)c(OC(=O)c2cc(O)c(O)c(O)c2)c1` the value was 25.1 µM (active); for `CCCCC[C@H](O)/C=C/[C@H]1[C@H](O)CC(=O)[C@@H]1CCCCCCC(=O)O`, “inactive”; for `O=C1CC[C@@H](C(=O)N[C@H]2C[C@@H]2c2ccccc2)N1`, “inactive”.
For `CC(=NCc1ccccc1)c1ccccc1O` the value was “inactive”; for `CC[C@H](CC[C@@H](C)[C@H]1CC[C@H]2[C@@H]3CC=C4C[C@@H](O)CC[C@]4(C)[C@H]3CC[C@]12C)C(C)C`, “inactive”; for `Nc1nc2c(c(=O)[nH]1)N(C=O)C(CNc1ccc(C(=O)N[C@@H](CCC(=O)O)C(=O)O)cc1)CN2` (stereo partly specified), “inactive”.
For `CC1CCCC(C)N1NC(=O)c1ccc(Cl)c(S(N)(=O)=O)c1` (stereo unspecified) the value was “inactive”.
Take `CO[C@H]1C[C@H](O[C@H]2[C@H](C)[C@@H](O[C@@H]3O[C@H](C)C[C@H](N(C)C)[C@H]3O)[C@@H](C)C[C@]3(CO3)C(=O)[C@H](C)[C@@H](O)[C@@H](C)[C@@H](C)OC(=O)[C@@H]2C)O[C@@H](C)[C@@H]1O`: the Potency result was “inactive”.
With `CCN1\C(=C/C=C/C=C/c2sc3ccccc3[n+]2CC)Sc2ccccc21` the figure was 11.2 µM (active).
`C=CC1=C(C(=O)O)N2C(=O)[C@@H](NC(=O)/C(=N/OCC(=O)O)c3csc(N)n3)[C@H]2SC1` (stereo in doubt): the Potency result was “inactive”.
For `NC(=O)c1ccc[n+]([C@@H]2O[C@H](COP(=O)([O-])OP(=O)(O)OC[C@H]3O[C@@H](n4cnc5c(N)ncnc54)[C@H](O)[C@@H]3O)[C@@H](O)[C@H]2O)c1` the value was “inactive”; for `C[N@+]12CCCC[C@@H]1CCC(=C(c1cccs1)c1cccs1)C2`, 2.24 µM (active).
Take `C=CC[N@@+]12CC[C@@]34c5ccccc5N5/C=C6/[C@H]7C[C@H]8[C@@]9(CC[N@@+]8(CC=C)C/C7=C/CO)c7ccccc7N(/C=C(/[C@@H](C[C@@H]31)/C(=C\CO)C2)[C@H]54)[C@@H]69`: the Potency entry was “inactive”.
For `COC(=O)[C@H]1[C@H]2C[C@@H]3c4[nH]c5cc(OC)ccc5c4CCN3C[C@H]2C[C@H](OC)[C@@H]1OC` the value was 4.47 µM (active); for `O=C1C2CC3CC1CC(O)(C3)C2`, “inactive”.
